Results published in PubChem BioAssay AID720697 (Broad Institute, 2013).
Potency and affinity values are given separately. Inconclusive results are not listed. Entries that show only a call come without a potency. Active and inactive are the calls of the source.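 The calls were made as follows: active = signal loss with fitted half-maximal concentration at or below twice the top valid tested dose in every test run; inconclusive = runs disagree, flat 30 to 70% signal loss, or poor fit; inactive = all runs flat, opposite direction, or potency beyond limit.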

assay: general mammalian cell viability loss – inhibitor set, cherry-pick, set 2, cytotoxicity control for miR-122 modulator project, dose response (AID 720697); conditions: HEK293T viability, CellTiter-Glo luminescence, 48 h; series mostly up to 26 µM

SMILES	outcome
CCNC(=O)C[C@H]1CC[C@@H]2[C@@H](COc3ccc(NC(=O)Nc4cccc(Cl)c4)cc3C(=O)N2C)O1	inactive
C/C=C/c1ccc([C@@H]2[C@@H](CO)N(S(C)(=O)=O)[C@H]2CN(C)C(=O)CC)cc1	inactive
COC(=O)c1c(N)nc(C)n1-c1ccc(OC)cc1	inactive
COc1cccc(CNC(=O)C[C@@H]2CC[C@@H]3[C@@H](COc4ccc(NC(C)=O)cc4C(=O)N3C)O2)c1	inactive
Cc1noc(C)c1NC(=O)Nc1ccc2c(c1)C(=O)N(C)[C@@H]1CC[C@H](CC(=O)N[C@H]3CCN(Cc4ccccc4)C3)O[C@H]1CO2	inactive
CCC(=O)N1[C@H](CN(C(C)C)S(C)(=O)=O)[C@@H](c2ccccc2)[C@@H]1CO	inactive
COc1cc(NC(=O)c2c(F)c(F)c(F)c(F)c2F)c(OC)cc1Cl	inactive
CCCC(=O)Nc1ccc2c(c1)C(=O)N(C)[C@H]1CC[C@H](CC(=O)NCCN3CCCCC3)O[C@@H]1CO2	inactive
COc1ccccc1-c1ccc2c(c1)O[C@@H](CN(C)S(=O)(=O)c1ccc(F)cc1)[C@@H](C)CN([C@@H](C)CO)S2(=O)=O	inactive
C[C@@H]1CN([C@H](C)CO)S(=O)(=O)c2ccc(C3=CCCCC3)cc2O[C@@H]1CN(C)C(=O)Cc1ccncc1	inactive
C[C@@H]1CN([C@@H](C)CO)C(=O)c2cc(NC(=O)Nc3cccc4ccccc34)ccc2O[C@@H](C)CCCCO[C@H]1CN(C)CC1CCCCC1	inactive
C/C=C/c1ccc([C@H]2[C@H](CO)N[C@@H]2CN(CC)C(=O)c2cccnc2)cc1	inactive
CCCNC(=O)C[C@@H]1CC[C@H]2[C@H](COc3ccc(NC(=O)c4ccc(C(F)(F)F)cc4)cc3C(=O)N2C)O1	inactive
C/C=C/c1ccc([C@@H]2[C@@H](CO)N(Cc3ccccn3)[C@H]2CNC(=O)CC)cc1	inactive
C[C@H]1CN([C@@H](C)CO)S(=O)(=O)c2ccc(C3=CCCC3)cc2O[C@H]1CN(C)Cc1cccnc1	inactive
Cc1ccc(-c2nnn(CC(=O)N(CC(=O)NCC3CCCO3)c3ccccc3)n2)o1 (centres undefined)	inactive
O=C(c1ccc(CNc2c(NC3CCCCC3)c(=O)c2=O)cc1)N1CCc2ccccc21	inactive
CN1C(=O)c2cc(NC(=O)c3ccc(C(F)(F)F)cc3)ccc2OC[C@@H]2O[C@H](CC(=O)NC3Cc4ccccc4C3)CC[C@H]21	inactive
CCC(=O)N1[C@H](CO)[C@@H](c2ccccc2)[C@H]1CN(C(C)C)S(C)(=O)=O	inactive
COc1ccc(NC(=O)Cn2nnc(C(=O)NCc3ccccc3OC)c2N)cc1Cl	inactive

SMILES	outcome
COc1cccc(-c2ccc3c(c2)O[C@H](CN(C)C(=O)C2CCOCC2)[C@H](C)CN([C@H](C)CO)S3(=O)=O)c1	inactive
CC(=O)Nc1ccc2c(c1)C(=O)N(C)[C@H]1CC[C@H](CC(=O)Nc3ccccc3Cl)O[C@@H]1CO2	inactive
CN[C@H]1C[C@H]2c3[nH]c4ccc(-c5ccc(OC)cc5)cc4c3CCN2C(=O)[C@H]1[C@H](C)O	inactive
COc1ccc2c(c1)C(C)=CC(C)(C)N2C(=O)CNCc1ccc2c(c1)OCO2	inactive
CN1C(=O)c2cc(NC(=O)Nc3cccc(Cl)c3)ccc2OC[C@@H]2O[C@H](CC(=O)NCCc3ccncc3)CC[C@H]21	inactive
COC(=O)C[C@H]1CC[C@H]2[C@H](COc3ccc(NC(=O)NC(C)C)cc3C(=O)N2C)O1	inactive
Cc1onc(-c2ccccc2)c1C(=O)NCc1ccccn1	inactive
C[C@@H]1CN([C@H](C)CO)C(=O)c2cc(-c3cccc(C#N)c3)cnc2O[C@H]1CN(C)C(=O)C1CCC1	inactive
CC(C)NC(=O)N1C[C@@H]2[C@H](c3ccccc31)[C@H](CO)N2Cc1ccccc1	inactive
O=C(CSc1nc2ccccc2s1)N1CCOCC1	inactive
CCOc1ccc(NC(=S)N(CCCN2CCCC2)Cc2cccn2Cc2ccc(Cl)cc2)cc1	inactive
CCCC(=O)Nc1ccc2c(c1)C(=O)N(C)[C@@H]1CC[C@H](CC(=O)N3CCc4ccccc4C3)O[C@H]1CO2	inactive
CN(c1ccccc1)S(=O)(=O)c1ccc(C(=O)Nc2cccc(S(=O)(=O)N3CCOCC3)c2)cc1	inactive
CNC[C@@H]1Oc2cc(C#CC3CCCCC3)ccc2S(=O)(=O)N([C@@H](C)CO)C[C@@H]1C	inactive
CN(C)C(=O)c1ccc(-c2ccc([C@H]3[C@@H](CO)N4CCCCN(C(=O)C5CCCC5)C[C@@H]34)cc2)cc1	inactive
CN1C(=O)c2cc(NC(=O)c3cccs3)ccc2OC[C@@H]2O[C@H](CC(=O)NCCN3CCCCC3)CC[C@H]21	inactive
CC(=O)N(C[C@H]1N[C@H](CO)[C@@H]1c1ccc(-c2ccccc2)cc1)C(C)C	inactive
CCN(C[C@@H]1[C@@H](c2ccccc2)[C@H](CO)N1C(C)=O)C(=O)NC(C)C	inactive
CCC(=O)N1[C@@H](CO)[C@H](c2ccccc2)[C@@H]1CN(C(C)C)S(C)(=O)=O	inactive
